# Reference: PubChem BioAssay AID485270 (The Scripps Research Institute Molecular Screening Center, 2010)
# In all, about 330,000 compounds went through this assay and about 5,800 (1.8%) were called active. Shown is part of a subset that was picked to be rich in actives. Unmarked numbers belong to inactive results. Cut-off read from the data, not from the text of the source: active = inhibition mostly above about 38% (no sharp cut-off); inactive = mostly below about 40%.
# Molecular target: Orexin/Hypocretin receptor type 1 (Homo sapiens) (UniProt O43613)
# Assay: blocks the human orexin 1 receptor (AID 485270);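 note: 0% = agonist challenge alone and 100% = reference antagonist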
# Conditions: OX1R-expressing cells, FRET antagonist read-out; at 6.6 µM; stronger effect = higher value
# Chain of Orexin/Hypocretin receptor type 1 (Homo sapiens) (O43613 whole entry, looked up): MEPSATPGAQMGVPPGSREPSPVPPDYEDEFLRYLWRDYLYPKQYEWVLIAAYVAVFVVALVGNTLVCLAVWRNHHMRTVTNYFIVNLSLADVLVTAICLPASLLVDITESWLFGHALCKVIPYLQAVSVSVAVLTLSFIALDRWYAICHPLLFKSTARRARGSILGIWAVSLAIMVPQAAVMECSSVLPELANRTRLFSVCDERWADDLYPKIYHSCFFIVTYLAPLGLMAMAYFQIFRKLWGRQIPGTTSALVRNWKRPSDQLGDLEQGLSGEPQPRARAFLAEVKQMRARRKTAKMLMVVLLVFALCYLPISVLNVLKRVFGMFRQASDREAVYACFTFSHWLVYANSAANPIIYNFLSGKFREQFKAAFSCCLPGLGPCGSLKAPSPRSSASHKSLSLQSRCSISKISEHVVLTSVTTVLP
row,SMILES,inhibition
1,O=C(Cn1cnc2ccccc2c1=O)NNC(=O)c1ccccc1F,6.41%
2,O=C(COC(=O)c1ccc(F)c(S(=O)(=O)N2CCOCC2)c1)NCc1ccc2c(c1)OCO2,7.1%
3,CCn1c(O)c2ccc(C(=O)N=NC(=O)c3cccnc3)cc2c1O,52.5% (active)
4,COc1cccc(NC(=O)COc2cccnc2[N+](=O)[O-])c1,17.9%
5,CCOC(=O)C1Sc2[nH]c(=O)sc2C(c2ccc(Cl)cc2)C1C(=O)OCC (stereo not given),49.6% (active)
6,Cc1ccc(-c2noc(CSc3nnnn3-c3ccccc3)n2)cc1,5.93%
7,O=C(Nc1cccc(S(=O)(=O)N2CCOCC2)c1)C12CC3CC(CC(C3)C1)C2,4.36%
8,Cc1ccc(NC(=O)CSc2nn3c(=O)c(C)nnc3s2)cc1Cl,53.8% (active)
9,NS(=O)(=O)c1ccc(CCNC(=O)CNC(=O)Cc2ccccc2)cc1,1.42%
10,O=C(NNS(=O)(=O)c1c(F)cc(F)c(Cl)c1F)C12CC3CC(CC(C3)C1)C2,6.19%
11,Cc1ccc2c(c1)c1ncn(Cc3ccc(F)cc3)c(=O)c1n2C,8.56%
12,O=C(OCC(=O)N1CCCCCC1)c1ccc(Br)c(S(=O)(=O)N2CCOCC2)c1,7.11%
13,COc1ccc(S(=O)(=O)N2CCN(c3cnccn3)CC2)cc1,16.4%
14,CC1Cc2ccccc2N1S(=O)(=O)c1cccc(C(=O)OCC(=O)N2CCOCC2)c1 (stereo not given),7.49%
15,O=C(NCc1ccccc1)c1onc(CSc2nc3ccccc3[nH]2)c1C(=O)NCc1ccccc1,71.2% (active)
16,COc1cc2ccccc2cc1C(=O)Nc1ccc(NC(=O)c2cccs2)cc1,10.3%
17,Cc1cc(OCCCC(=O)NCCN2C(=O)S/C(=C\c3cccnc3)C2=O)ccc1Cl,97.5% (active)
18,O=C(CCCCCN1C(=O)c2cccc3cccc(c23)C1=O)NCc1ccco1,9.93%
19,Cc1cc(-c2ccc(C)c(S(=O)(=O)NCCCN(Cc3ccccc3)C(C)C)c2)on1,22.4%
20,N/C(=N\OC(=O)c1ccc2c(c1)OCO2)c1ccc(Br)cc1,10.9%
21,CN1C(=O)/C(=C\c2cc(Br)cs2)c2ccccc21,63.8% (active)
22,C=CC[C@@H](Cc1ccc(F)cc1)C(=O)OC[C@H]1CCCN1C(=O)[C@H](CC=C)CC(=O)N(CCO)Cc1ccccc1,5.09%
23,CCN1/C(=C/c2ccc3ccc(C)cc3[n+]2CC)Sc2ccccc21,38.5%
24,COc1ccc2c(Cl)c(C(=O)NCc3ccco3)sc2c1,5.49%
25,Cc1noc(C)c1S(=O)(=O)N(C)C[C@H]1Oc2ccc(NC(=O)C3CCCCC3)cc2C(=O)N([C@H](C)CO)C[C@@H]1C,3.64%
26,O=C(CSc1ncnc2sccc12)NC1CCS(=O)(=O)C1 (stereo not given),4.8%
27,Cc1cccc(NC(=O)C2CCCN(C(=O)Nc3ccc(F)cc3)C2)c1C (stereo not given),21.2%
28,Cc1ccc(C(=O)c2c(NC(=O)c3ccccc3)sc(C)c2C)cc1,21.9%

row,SMILES,inhibition
1,Cc1cc(NC(=O)CSc2nnc(-c3ccco3)n2N)no1,9.57%
2,CC(=O)Nc1ccc(NC(=O)COC(=O)C2CCC(C(C)(C)C)CC2)cc1 (stereo not given),7.49%
3,CCCN=C1N(C)C[C@@H]2[C@@H]3C(=O)N(Cc4ccccc4)C(=O)[C@@H]3[C@](C)(C(=O)OC)N12,3.52%
4,COc1ccc(C(=O)NCCc2ccc(S(N)(=O)=O)cc2)cc1OC,17.6%
5,CC(C)(C)OC(=O)C[C@@H]1C/C=C\C[C@@H](CC(=O)N[C@H](CO)Cc2ccccc2)C(=O)NCCOC1=O,5.83%
6,Nc1ncnc2c1ncn2[C@@H]1O[C@H](CNS(=O)(=O)c2ccc(-c3ccno3)s2)[C@@H](O)[C@H]1O,6.23%
7,COC(=O)c1ccc(/C=N/NC(=O)C(=O)N2CCCCCC2)cc1,44.8%
8,O=C(Cc1cccs1)NCc1cccc(C(F)(F)F)c1,-2.11%
9,Cc1ccc(NC(=O)c2sccc2C)cc1[N+](=O)[O-],14.5%
10,O=C(C1CCCN(S(=O)(=O)c2ccc([N+](=O)[O-])cc2)C1)N1CCCCC1 (stereo not given),66.7% (active)
11,CCOc1cc(/C=C(\C#N)c2nc(-c3cccs3)c(NC(C)=O)s2)ccc1O,65.7% (active)
12,C=CC1=C(C(=O)O)N2C(=O)[C@@H](NC(=O)/C(=N\OCC(=O)O)c3csc(N)n3)[C@H]2SC1,9.76%
13,Cc1ccc(C(=O)Nc2ccn(C)n2)cc1,-1.37%
14,CC(NC(=O)c1cccc2ccccc12)c1ccc2c(c1)CCCC2 (stereo not given),79% (active)
15,COc1ccc(CNC(=O)C(NS(=O)(=O)c2cccc3nsnc23)C(C)C)cc1 (stereo not given),26.5%
16,COc1cc(C(=O)NCC(=O)N2CC=C(c3ccccc3)CC2)cc(OC)c1OC,13.7%
17,COc1ccc(S(=O)(=O)N2CCN(CC(=O)N3CCOCC3)CC2)cc1OC,7.86%
18,Fc1ccc2[nH]c3c(N4CCSCC4)ncnc3c2c1,85.8% (active)
19,O=C1c2ccccc2C(=O)c2c1cccc2N1CCN(C/C=C/c2ccccc2)CC1,20.4%
20,COc1cc(C(=S)N2CCOCC2)cc(OC)c1OC(=O)c1ccc([N+](=O)[O-])cc1[N+](=O)[O-],113% (active)
21,CC[C@]12c3[nH]c4cc(CCC(=O)N(C)C)ccc4c3CCN1C(=O)[C@@H](CC(=O)NCCCn1ccnc1)C[C@@H]2C(=O)N1CCN(C(=O)C2CC2)CC1,10.3%
22,C=CCC[C@H](Cc1ccc(F)cc1)C(=O)OC[C@@H](Cc1c[nH]c2ccccc12)NC(=O)[C@H](CC=C)CC(=O)N[C@H](CO)Cc1ccccc1,3.33%
23,COc1ccc(-c2sc3ccccc3c2-c2ccc(OCCN3CCOCC3)cc2)cc1,-1.97%
24,CC(=O)Oc1ccc2c(c1)C(=O)c1ccccc1C2=O,30.9% (active)
25,COc1ccc(S(=O)(=O)N2CCCCCC2)cc1NC(=O)Cc1ccc(OC)c(OC)c1,8.64%
26,Cc1cc(NC(=O)CSc2nnnn2-c2ccc(F)cc2)no1,10.1%
27,C[C@]12CC[C@H](O)CC1=CCC1C2CC[C@@]2(C)C1CC[C@@H]2NC(=O)CCC(=O)O (stereo not given in full),4.74%
